Screening data as filed in PubChem BioAssay.
Pf growth 48h: Primary qHTS for delayed death inhibitors of the malarial parasite plastid, 48 hour incubation | actives 5.9% (n = 310,000) | P. falciparum luciferase growth in erythrocytes, 48 h | Potency, µM (titrated, usually from 28.7 µM), for inactives: at the highest dose activity change, negative = inhibition, hits mostly inhibitors; further: potency means the concentration at half of the fitted maximal effect; on the % scale 0 is the no-effect control and ±100 the full control effect
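Cell-based growth assay: transgenic P. falciparum expressing firefly luciferase, cultured in red cells within RPMI 1640 containing 0.5% w/v Albumax, 24 mM bicarbonate and gentamycin. A drop in luciferase activity indicates inhibition.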
Pf growth 96h: Primary qHTS for delayed death inhibitors of the malarial parasite plastid, 96 hour incubation; Potency, µM (top dose mostly 28.7 µM), for inactives: top-dose activity change, negative = inhibition, actives largely listed as inhibitors; P. falciparum luciferase reporter growth, 96 h; AID 504834, 2011; actives 6.9% (n = 320,000); further: potency means the concentration at half of the fitted maximal effect; on the % scale 0 is the no-effect control and ±100 the full control effect
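Two-generation exposure (96 h) targets delayed-death phenotype. Reporter parasites carrying integrated firefly luciferase, in red cells at 2% hematocrit and 0.05% parasitemia final, kept at 37 C, 5% CO2; luminescence loss indicates inhibition.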
HCV inh: qHTS Assay for Inhibitors of Hepatitis C Virus (HCV); Huh7.5.1 HCVcc-Cre infection, luciferase reporter, 44 h; Potency, µM (doses to about 41.8 µM), for the others: at the highest dose activity change, negative = inhibition, hits mostly inhibitors; actives 3.4% (n = 340,000); AID 651820, 2012; further: potency means the concentration at half of the fitted maximal effect; on the % scale 0 is the no-effect control and ±100 the full control effect
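HCVcc-Cre virus at an moi near 0.5 was added right after compound to cells cultured 4 h from seeding (1,000 cells/well). Luciferase activity was determined 44 h later, 15 min after substrate addition at RT.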
Shiga toxin inh: A qHTS for Small Molecule Inhibitors of Shiga Toxin | inhibition, % at 38.7 µM | AID 2315, 2010 | Vero cells, Shiga toxin protein synthesis inhibition reporter | actives 9.2% (n = 290,000); in the data active means inhibition mostly above about 28%, no sharp cut-off; inactive means mostly below about 43%; further: 0% is about no effect
HCMV inh: qHTS Assay for inhibitors of the human cytomegalovirus (HCMV) | HFF cells, HCMV-luciferase reporter, 72 h; active compounds read low | activity change, negative = inhibition, % at 57.5 µM | actives 4.5% (n = 410,000) | AID 1259415, 2018; in the data active means activity change below about -60%; inconclusive means no clear call, values can overlap the other calls; inactive means above about -39%; further: on the % scale 0 is the no-effect control and ±100 the full control effect
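Human foreskin fibroblasts infected with luciferase-reporter HCMV at MOI 1 PFU/cell, compounds at two doses. Luciferase measured 72 h post infection; normalized to buffer-only basal and Salinomycin (10uM) controls.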
Cycloheximide cs: Cycloheximide Counterscreen for Small Molecule Inhibitors of Shiga Toxin; cell reporter, cycloheximide protein synthesis inhibition counterscreen; actives 12% (n = 300,000); AID 2314, 2010; max response, %; in the data active means max response mostly above about 13%, no sharp cut-off; inactive means mostly below about 14%; further: read at 38.3 µM for the half of the compounds with a filed dose; 0% is about no effect
Active calls of the source: *; i = inactive; u = inconclusive; x = no result given; + = active, no number; [ ] = another dose, or the depositor's remark. Shown are actives, neighbours in structure and some others; about 21% of the full set was active somewhere. Unless noted, the call rests on the fitted dose curve; in most records, active means well fitted inhibition curve with a large enough effect; inconclusive means small, poorly fitted or top-dose-only effect, or another doubt; inactive means no such curve, though single readings can be large or run the other way.

SMILES	Pf growth 48h	Pf growth 96h	HCV inh	Shiga toxin inh	HCMV inh	Cycloheximide cs
CCc1nnc(NS(=O)(=O)c2ccc(N/C=C\C(=O)c3ccc(F)cc3)cc2)s1	-14%	-24%	27%	66*	105	47*
O=C(CCCc1nc(-c2ccc(Cl)cc2)no1)NC1CCCC1	-20%	4.7µM*	u	-20	-84*	2
CC(N)c1csc(NC(=O)Nc2cccc(C(F)(F)F)c2)n1 (stereo not given)	x	x	x	x	-68*	x
CCOc1ccc(NC(=O)C2C(c3ccccc3)C2(Cl)Cl)cc1 (stereo not given)	0%	u	-27%	42*	-5	21*
COc1ccc(C2C(C#N)=C(N)Oc3cc(C)[nH]c(=O)c32)cc1OC (stereo not given)	1%	17%	3%	21	-19	-2
Cc1nc(Cl)sc1C(=O)Nc1ccc(Cl)cc1	29%	25%	u	71*	-3	25*
COc1ccc(C(=O)c2ccc3oc(-c4ccc(OC)cc4)c(-c4ccc(O)cc4)c3c2)cc1	x	x	8.9µM*	x	-64*	x
O=C(Nc1ccncc1)Nc1ccc(Br)cc1Cl	u	11%	-20%	-3	u	12
COC(=O)c1cc(=O)n(Cc2ccco2)c(=Nc2ccc(F)c(Cl)c2)s1	x	-8%	u	-14	-29	-5
CC(C)c1ccc(S(=O)(=O)N2CCN(C(=O)c3ccncc3)CC2)cc1	u	u	2%	x	-14	x
CCc1ccccc1Nc1nc(-c2cccnc2)cs1	12µM*	9.3µM*	u	23	u	19*
COc1ccc(CC(=O)N2CCc3cc(OC)c(OC)cc3C2COc2ccc(OC)cc2)cc1 (stereo not given)	x	x	x	x	19	x
CCOc1cc(CNCc2ccccc2)ccc1OCc1ccc(Cl)cc1	u	6%	22µM*	-13	-85*	-6
Cc1ccc(S(=O)(=O)N(CC(=O)NC2CC3CCC2C3)c2ccccc2)cc1 (stereo not given)	x	x	x	x	-17	x
O=C(COc1ccc2c(c1)oc(=O)c1ccccc12)NC(Cc1ccc(Cl)cc1)C(=O)O (stereo not given)	42%	25%	21%	-6	-32	-1
COc1ccc(S(=O)(=O)Oc2ccc(C(=S)N3CCOCC3)cc2OC)cc1	2%	u	u	-7	-16	-5
CCC(C)/C=C/C1=CC2=C(Cl)C(=O)C3(C)OC(=O)C(C(=O)C(C)C(C)O)C3C2=CO1 (stereo not given)	-3%	68%	14%	-8	4	-1
CC(C)(C)[C@@H]1C=C(C(N)=O)O[C@H](OCc2ccc(CO)cc2)C1	40%	-12%	u	-2	-8	-4
Cc1nn(-c2ccc(N3CCCCC3)nn2)c(C)c1CCC(=O)NCc1ccc(OC(C)C)cc1	x	x	x	x	-37	x
Cn1c(Cn2nnc3ccccc32)nnc1SCC(=O)N1c2ccccc2Sc2ccccc21	u	10µM*	u	-16	-37	-4
CCN(C(=O)CSc1ncccc1C(=O)OC(C)C)c1cccc(C)c1	x	u	-18%	-15	52	1
O=C(Nc1nnc(C2CCCO2)s1)c1ccc(Br)cc1 (stereo not given)	x	127%	14%	26	90	20*
Cc1cc(C)c(O)c(-c2cc(C(=O)Nc3cccnc3)[nH]n2)c1	2.9µM*	2.9µM*	u	98*	u	29*
COc1cc(C2C3=C(Nc4nc(N)[nH]c(=O)c42)c2ccccc2C3=O)ccc1O (stereo not given)	u	u	43%	2	-10	-5
CC1C/C(=N\NC(N)=S)c2cc(Cl)ccc2S1 (stereo not given)	u	1.9µM*	-19%	-12	-10	-2
SMILES	Pf growth 48h	Pf growth 96h	HCV inh	Shiga toxin inh	HCMV inh	Cycloheximide cs
COc1ccc(CNC(=O)CN(C(=O)c2csnn2)c2cccc3ccccc23)cc1	-6%	u	-16%	-4	2	-3
O=C(Nc1c[nH]c(=O)[nH]c1=O)c1cccc([N+](=O)[O-])c1	11%	u	17%	-8	14	-3
COc1ccc(CNC(=O)CN2C(=O)COc3ccccc32)c(OC)c1	x	x	x	x	13	x
COc1ccc(-c2cc(OC)c3ccccc3n2)cc1	48%	68%	u	+	32	14
COc1cc2nc(SCC(N)=O)n(CCC3=CCCCC3)c(=O)c2cc1OC	-12%	13µM*	-13%	-4	-26	-6
COC(=O)C1=C(C)N(Cc2ccccc2)C(=NCc2ccc(OC)cc2)N[C@H]1c1ccc(Br)cc1	23%	u	x	2	x	-1
O=C1c2c(Cl)c(Cl)c(Cl)c(Cl)c2C(=O)N1c1nccs1	x	x	1%	x	9	x
Cc1ccc(NC(=O)CN(C)C(=O)c2cc(-c3ccccc3)nn2-c2ccccc2)cc1	27%	-8%	u	x	-20	x
O=C(NC12CC3CC(CC(C3)C1)C2)c1ccc(COc2ccc(Cl)cc2[N+](=O)[O-])o1	u	u	8.9µM*	2	x	-1
CCOC(=O)CNc1nc(Cl)nc(NC(C)(C)C)n1	2%	13µM*	-11%	16	-25	8
CN(C)c1ccc(C2/C(=C(/O)c3ccc(Br)cc3)C(=O)C(=O)N2C)cc1 (stereo not given)	x	5.9µM*	25%	-3	17	-2
COc1ccc(NC(=O)CS(=O)(=O)c2cn(CC(=O)N3CCOCC3)c3ccccc23)cc1	0%	5%	-8%	-9	-13	-5
COc1ccc(N2C(N)=C(C#N)C(c3ccsc3)C3=C2CCCC3=O)c(OC)c1 (stereo not given)	u	3.7µM*	-10%	7	u	6
COc1ccc(N2CCN(C(=O)CCS(=O)(=O)c3ccc(C)cc3)CC2)cc1	0%	-7%	16%	-9	1	-3
CCOc1ccc(N(CC(=O)NCc2ccccc2)S(C)(=O)=O)cc1	49%	43%	5%	68*	19	26*
C[C@H](CO)N1C[C@H](C)[C@@H](CN(C)S(C)(=O)=O)Oc2ccc(N(C)C)cc2C1=O	x	x	22%	x	-18	x
Cc1ccc(S(=O)(=O)c2nc(C)c3c(n2)CCC3)cc1	-17%	3%	12%	16	16	-2
CC(=O)NCCC(=O)Nc1cc(S(=O)(=O)N2CCCCC2)ccc1Oc1ccccc1	22%	u	-2%	-9	2	-4
CCCCCc1ccc(-c2ccc(Br)cc2)nc1	x	x	x	x	39	x
O=C(NCc1ccc(F)cc1)Nc1nnc([C@@H]2C[C@H](O)[C@@H](CO)O2)s1	x	x	x	x	-1	x
O=C(Nc1ccccc1C(F)(F)F)c1noc2c1CCCCC2	x	x	x	x	2	x
COc1ccccc1C(=O)Nc1ccnn1C1CCN(C)CC1	10%	21%	13%	-3	-5	-10
N#CCc1nc(CSc2nc3ccccc3s2)cs1	47%	u	20%	87*	14	58*
